We go through nine compounds from PubChem BioAssay.

Assay [1] deals with PRMT1 (protein arginine N-methyltransferase 1). As to the kind of experiment: PRMT1 binders on small-molecule microarrays, primary screen, biochemical, small-molecule microarray, 635 nm fluorescence (AID 1088).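 Also: binding of Prmt1 protein to compounds spotted on small-molecule microarray slides.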 The conditions noted are these: small-molecule microarray binding, higher = more signal.
Assay [2] is described as follows: yeast growth modulation, basal conditions, primary screen, YJM789 clinical isolate, OD600, 24 h (AID 1089).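 Also: growth of clinical yeast isolate S. cerevisiae YJM 789 seeded 1000 cells per well; test concentration not given here.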 As to conditions: S. cerevisiae YJM789 growth, higher = more signal, called active from +8 up or from −8 down.
A short description of assay [3]: fission yeast growth modulation, primary screen, strain 972, OD600, 24 h, no modulator (AID 1090).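 Also: basal condition with compound alone and no growth modifier present; test concentration not given here.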 The conditions noted are these: S. pombe 972 growth, higher = more signal, called active from +8 up or from −8 down.
The nature of assay [4]: S. cerevisiae growth modulation with rapamycin, primary screen, strain BY4716, OD600, 96 h (AID 1091). Also: test concentration not given here. As to conditions: higher = more signal, called active from +8 up or from −8 down.
Assay [5] deals with Torsin-1A-interacting protein 2 (Homo sapiens) (UniProt Q8NFQ8). Put plainly: LULL1 binders on small-molecule microarray, primary screen, cell lysate, human LULL1 lysate, 635/667 nm fluorescence (AID 1092).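 Also: probe is lysate of COS7 cells overexpressing human LULL1; score merges per-feature 667 nm fluorescence with signal-to-noise.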 As to conditions: hLULL1 lysate binding, 635 nm fluorescence, higher = more signal.
The nature of assay [6]: E. coli growth modulation, two-sided OD650, primary screen, E. coli filamentation project, strain DRC41, 24 h (AID 1093).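 Also: MC1000 strain lacking acrAB efflux and sulA so SOS filamentation is blocked; test concentration not given here.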 As to conditions: OD650, 24 h, higher = more signal, called active from +8 up or from −8 down.
Assay [7] is described as follows: small-molecule microarray binders of probe aLefty2, primary screen, biochemical, biotinylated probe, 635/667 nm fluorescence (AID 1094).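 Also: score merges spot fluorescence near 667 nm with spot signal-to-noise ratio.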 As to conditions: higher = more signal.
The subject of assay [8] is Noggin (protein binding on small-molecule microarray). As to the kind of experiment: Noggin binders on small-molecule microarray, primary screen, biochemical, 635/667 nm fluorescence (AID 1095).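 Also: score merges 667 nm feature fluorescence with signal to noise over triplicate slides.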 The conditions noted are these: 635 nm fluorescence, higher = more signal.
Assay [9] concerns the target Neurogenic locus notch homolog protein 3 (Homo sapiens) (UniProt Q9UM47). Put plainly: NOTCH3 binders on small-molecule microarray, primary screen, biochemical, 635/667 nm fluorescence (AID 1096). The conditions noted are these: NOTCH3 binding, 635 nm fluorescence, higher = more signal.
Assay [10] is described as follows: small-molecule microarray binders of probe aEGFR, primary screen, biochemical, biotinylated probe, 635/667 nm fluorescence (AID 1097).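 Also: probe is a biotinylated anti-EGFR antibody binding compounds printed on slides; score combines fluorescence near 667 nm and signal to noise of each spot.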 The conditions noted are these: higher = more signal.
The subject of assay [11] is Plasmodium falciparum Sir2 (PF13_0152, Sir2A). As to the kind of experiment: pfSir2 binders on small-molecule microarrays, primary screen, biochemical, small-molecule microarray, 635 nm fluorescence (AID 1098).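 Also: score merges spot fluorescence intensity with its signal-to-noise ratio.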 The conditions noted are these: small-molecule microarray binding, fluorescence 635 nm; higher = more signal.
A short description of assay [12]: small-molecule microarray binders of probe aDKK1, primary screen, biochemical, biotinylated probe, 635/667 nm fluorescence (AID 1099).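 Also: score merges 667nm spot fluorescence with signal to noise across triplicate slides; reference of the scale not given here.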 As to conditions: higher = more signal.
Assay [13] is described as follows: small-molecule microarray binders of probe aCHRDL2, primary screen, biochemical, biotinylated probe, 635/667 nm fluorescence (AID 1100). The conditions noted are these: higher = more signal.
Assay [14] in a line: splicing luciferase reporter signal modulators, primary screen, spliceosome inhibition project, cell-based, HEK293, splice +/- reporter (AID 1101).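 Also: HEK293 cells carrying a splicing-competent luciferase reporter gene; test concentration not given here.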 The conditions noted are these: luminescence, 24 h, higher = more signal, called active from +8 up or from −8 down.
Assay [15] concerns the target Fibroblast growth factor 10 (Homo sapiens) (UniProt O15520). Put plainly: FGF10 binders on small-molecule microarrays, primary screen, biochemical, small-molecule microarray, 635 nm fluorescence (AID 1102). The conditions noted are these: FGF10 binding, fluorescence 635 nm, higher = more signal.
Assay [16] relates to glycogen synthase kinase-3 (GSK3A per assay name; protocol says GSK3B). Put plainly: GSK3 binders on small-molecule microarrays, primary screen, biochemical, small-molecule microarray, 635 nm fluorescence, GSK3A (AID 1103). Also: the record names both GSK3A and GSK3B. As to conditions: small-molecule microarray binding, fluorescence 635 nm; higher = more signal.
In assay [17] the target is Epidermal growth factor receptor (Homo sapiens) (UniProt P00533). Put plainly: EGFR binders on small-molecule microarrays, primary screen, biochemical, small-molecule microarray, 635 nm fluorescence (AID 1104).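 Also: score merges 667 nm emission intensity with spot signal to noise over triplicate slides.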 As to conditions: EGFR binding, higher = more signal.
In assay [18] the target is Follistatin-related protein 3 (Homo sapiens) (UniProt O95633). Put plainly: FSTL3 binders on small-molecule microarrays, primary screen, biochemical, small-molecule microarray, 635 nm fluorescence (AID 1105).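 Also: score merges emission near 667 nm and signal to noise per printed spot across three slides.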 The conditions noted are these: FSTL3 binding, higher = more signal.
The target of assay [19] is Dickkopf-related protein 1 (Homo sapiens) (UniProt O94907). As to the kind of experiment: DKK1 binders on small-molecule microarrays, primary screen, biochemical, small-molecule microarray, 635 nm fluorescence scan (AID 1106).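 Also: score merges emission near 667 nm with signal to noise over three replicate slides.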 As to conditions: DKK1 binding, higher = more signal.
In assay [20] the test system is Inhibin beta A chain (activin A). Put plainly: INHBA (activin A) binders on microarrays, primary screen, biochemical, small-molecule microarray, 635 nm fluorescence scan (AID 1107).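 Also: mouse activin A protein probed at 4.33 µg/mL on printed slides; score merges bound-protein fluorescence near 667 nm with spot signal-to-noise.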 The conditions noted are these: small-molecule microarray binding, higher = more signal.

The source made the active and inactive calls.

Sequence of Fibroblast growth factor 10 (Homo sapiens) (O15520 whole entry, looked up): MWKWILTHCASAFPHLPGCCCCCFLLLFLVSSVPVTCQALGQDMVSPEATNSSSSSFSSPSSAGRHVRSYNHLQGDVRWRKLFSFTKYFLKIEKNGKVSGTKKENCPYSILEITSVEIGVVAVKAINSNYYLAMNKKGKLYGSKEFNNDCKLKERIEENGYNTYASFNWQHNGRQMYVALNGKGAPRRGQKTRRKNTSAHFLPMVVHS
Sequence of Torsin-1A-interacting protein 2 (Homo sapiens) (Q8NFQ8 whole entry, looked up): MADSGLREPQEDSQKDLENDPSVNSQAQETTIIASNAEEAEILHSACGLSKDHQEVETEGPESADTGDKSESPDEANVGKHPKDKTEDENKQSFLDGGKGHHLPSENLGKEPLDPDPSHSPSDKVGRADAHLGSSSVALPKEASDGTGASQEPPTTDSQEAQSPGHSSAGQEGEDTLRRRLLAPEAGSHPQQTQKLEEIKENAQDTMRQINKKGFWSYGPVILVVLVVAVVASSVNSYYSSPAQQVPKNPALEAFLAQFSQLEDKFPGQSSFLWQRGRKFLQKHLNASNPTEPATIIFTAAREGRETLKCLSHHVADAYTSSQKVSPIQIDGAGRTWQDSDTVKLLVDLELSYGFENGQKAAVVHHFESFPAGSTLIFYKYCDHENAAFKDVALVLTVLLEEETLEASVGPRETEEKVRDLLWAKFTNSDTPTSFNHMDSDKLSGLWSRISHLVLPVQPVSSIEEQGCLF
Sequence of Dickkopf-related protein 1 (Homo sapiens) (O94907 whole entry, looked up): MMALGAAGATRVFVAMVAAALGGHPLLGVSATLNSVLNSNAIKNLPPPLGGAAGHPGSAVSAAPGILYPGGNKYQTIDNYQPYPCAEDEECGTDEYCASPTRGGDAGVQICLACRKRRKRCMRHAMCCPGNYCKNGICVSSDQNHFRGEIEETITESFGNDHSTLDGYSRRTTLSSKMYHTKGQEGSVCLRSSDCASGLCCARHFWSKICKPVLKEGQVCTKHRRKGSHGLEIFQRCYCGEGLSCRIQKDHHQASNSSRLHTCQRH
Sequence of Epidermal growth factor receptor (Homo sapiens) (P00533 whole entry, looked up): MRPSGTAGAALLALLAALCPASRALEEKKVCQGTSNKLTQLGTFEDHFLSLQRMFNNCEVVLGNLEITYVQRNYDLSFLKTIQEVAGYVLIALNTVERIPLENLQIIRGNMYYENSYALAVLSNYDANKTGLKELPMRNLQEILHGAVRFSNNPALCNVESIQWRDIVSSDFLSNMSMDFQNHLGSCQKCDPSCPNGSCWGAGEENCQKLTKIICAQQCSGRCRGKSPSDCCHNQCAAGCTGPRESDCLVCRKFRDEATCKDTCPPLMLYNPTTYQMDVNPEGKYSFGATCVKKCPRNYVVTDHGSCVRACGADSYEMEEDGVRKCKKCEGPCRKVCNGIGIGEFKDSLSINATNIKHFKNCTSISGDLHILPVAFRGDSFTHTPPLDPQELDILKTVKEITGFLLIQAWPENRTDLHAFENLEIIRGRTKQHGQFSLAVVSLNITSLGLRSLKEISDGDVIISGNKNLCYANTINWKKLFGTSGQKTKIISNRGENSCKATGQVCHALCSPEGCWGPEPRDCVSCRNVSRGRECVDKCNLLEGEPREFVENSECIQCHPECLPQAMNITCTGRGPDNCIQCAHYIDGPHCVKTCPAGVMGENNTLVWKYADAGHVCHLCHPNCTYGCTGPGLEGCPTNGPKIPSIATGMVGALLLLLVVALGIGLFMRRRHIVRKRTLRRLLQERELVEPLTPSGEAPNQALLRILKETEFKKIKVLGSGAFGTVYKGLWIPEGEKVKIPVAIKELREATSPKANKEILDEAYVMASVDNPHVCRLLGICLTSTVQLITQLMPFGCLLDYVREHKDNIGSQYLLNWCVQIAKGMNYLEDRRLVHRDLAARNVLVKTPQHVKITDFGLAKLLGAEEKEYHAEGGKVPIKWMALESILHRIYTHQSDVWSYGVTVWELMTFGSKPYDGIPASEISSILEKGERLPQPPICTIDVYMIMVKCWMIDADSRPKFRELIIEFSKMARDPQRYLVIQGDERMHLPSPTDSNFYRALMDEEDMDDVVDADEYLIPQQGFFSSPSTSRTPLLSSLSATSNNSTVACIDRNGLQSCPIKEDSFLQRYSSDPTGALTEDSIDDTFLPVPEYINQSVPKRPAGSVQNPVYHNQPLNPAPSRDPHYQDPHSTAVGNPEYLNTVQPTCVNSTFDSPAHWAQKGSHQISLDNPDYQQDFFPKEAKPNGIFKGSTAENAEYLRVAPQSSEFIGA
Sequence of Neurogenic locus notch homolog protein 3 (Homo sapiens) (Q9UM47 whole entry, looked up): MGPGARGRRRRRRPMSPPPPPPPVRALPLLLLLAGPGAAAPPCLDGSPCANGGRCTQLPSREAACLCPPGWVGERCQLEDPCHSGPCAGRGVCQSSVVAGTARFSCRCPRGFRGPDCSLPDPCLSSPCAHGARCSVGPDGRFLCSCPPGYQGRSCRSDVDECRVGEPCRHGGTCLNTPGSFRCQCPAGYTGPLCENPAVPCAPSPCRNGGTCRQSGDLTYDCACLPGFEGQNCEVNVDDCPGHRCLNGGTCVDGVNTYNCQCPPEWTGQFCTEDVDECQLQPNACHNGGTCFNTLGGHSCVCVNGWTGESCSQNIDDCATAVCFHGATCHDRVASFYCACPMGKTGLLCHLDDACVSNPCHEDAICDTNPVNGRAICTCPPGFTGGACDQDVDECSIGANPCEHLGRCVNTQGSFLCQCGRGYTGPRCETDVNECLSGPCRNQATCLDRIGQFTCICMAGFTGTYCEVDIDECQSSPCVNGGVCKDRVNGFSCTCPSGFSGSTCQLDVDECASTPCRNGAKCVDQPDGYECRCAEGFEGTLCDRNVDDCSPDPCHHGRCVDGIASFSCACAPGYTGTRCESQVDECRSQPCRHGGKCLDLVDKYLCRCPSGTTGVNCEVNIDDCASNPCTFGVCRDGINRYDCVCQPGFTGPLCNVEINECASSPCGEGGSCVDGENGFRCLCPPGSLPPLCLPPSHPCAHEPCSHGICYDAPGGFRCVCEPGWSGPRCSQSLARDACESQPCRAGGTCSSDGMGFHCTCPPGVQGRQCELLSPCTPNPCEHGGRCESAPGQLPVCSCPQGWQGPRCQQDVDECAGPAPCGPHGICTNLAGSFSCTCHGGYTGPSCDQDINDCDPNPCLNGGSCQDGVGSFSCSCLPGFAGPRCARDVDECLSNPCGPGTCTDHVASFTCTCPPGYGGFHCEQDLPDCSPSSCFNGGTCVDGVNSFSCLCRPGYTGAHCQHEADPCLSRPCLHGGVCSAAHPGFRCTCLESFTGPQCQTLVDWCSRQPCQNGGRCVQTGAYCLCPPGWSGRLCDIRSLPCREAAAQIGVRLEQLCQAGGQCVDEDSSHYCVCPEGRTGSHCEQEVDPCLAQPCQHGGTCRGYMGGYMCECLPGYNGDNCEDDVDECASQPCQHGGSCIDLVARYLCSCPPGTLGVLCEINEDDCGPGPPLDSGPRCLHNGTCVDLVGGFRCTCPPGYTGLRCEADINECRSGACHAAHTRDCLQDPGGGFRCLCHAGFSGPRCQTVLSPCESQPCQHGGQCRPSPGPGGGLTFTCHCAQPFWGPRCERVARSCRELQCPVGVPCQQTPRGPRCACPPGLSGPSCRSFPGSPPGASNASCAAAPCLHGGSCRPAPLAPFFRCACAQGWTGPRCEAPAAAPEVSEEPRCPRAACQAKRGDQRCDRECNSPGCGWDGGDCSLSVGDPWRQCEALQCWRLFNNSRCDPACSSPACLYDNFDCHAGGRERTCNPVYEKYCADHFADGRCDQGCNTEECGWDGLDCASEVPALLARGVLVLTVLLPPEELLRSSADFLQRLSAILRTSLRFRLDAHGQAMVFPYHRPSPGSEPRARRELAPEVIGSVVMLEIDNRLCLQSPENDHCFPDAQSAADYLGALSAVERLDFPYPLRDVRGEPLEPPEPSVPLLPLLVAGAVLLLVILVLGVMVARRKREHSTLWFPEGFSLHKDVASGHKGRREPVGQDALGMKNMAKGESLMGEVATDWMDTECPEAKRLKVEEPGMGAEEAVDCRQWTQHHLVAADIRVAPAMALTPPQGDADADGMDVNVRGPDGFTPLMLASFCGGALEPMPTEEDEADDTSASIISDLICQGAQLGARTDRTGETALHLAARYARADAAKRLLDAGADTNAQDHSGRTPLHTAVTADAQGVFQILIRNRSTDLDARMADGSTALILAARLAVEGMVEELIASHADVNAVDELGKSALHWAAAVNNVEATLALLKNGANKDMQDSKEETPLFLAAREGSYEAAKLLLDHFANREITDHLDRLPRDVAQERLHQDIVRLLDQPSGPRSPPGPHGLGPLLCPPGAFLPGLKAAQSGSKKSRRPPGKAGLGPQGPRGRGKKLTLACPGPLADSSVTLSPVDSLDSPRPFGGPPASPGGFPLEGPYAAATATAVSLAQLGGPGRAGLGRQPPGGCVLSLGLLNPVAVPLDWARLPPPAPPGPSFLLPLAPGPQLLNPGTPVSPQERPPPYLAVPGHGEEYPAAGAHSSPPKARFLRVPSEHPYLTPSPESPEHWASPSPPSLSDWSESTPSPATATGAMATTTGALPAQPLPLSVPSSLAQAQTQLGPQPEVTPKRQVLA
Sequence of Follistatin-related protein 3 (Homo sapiens) (O95633 whole entry, looked up): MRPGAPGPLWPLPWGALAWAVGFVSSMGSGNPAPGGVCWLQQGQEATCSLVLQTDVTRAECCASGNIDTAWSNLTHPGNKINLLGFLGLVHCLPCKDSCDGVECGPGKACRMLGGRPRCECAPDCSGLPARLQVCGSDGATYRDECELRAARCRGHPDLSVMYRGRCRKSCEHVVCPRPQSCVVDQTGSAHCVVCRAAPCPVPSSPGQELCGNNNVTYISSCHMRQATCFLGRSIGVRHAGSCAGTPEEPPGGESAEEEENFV

`C=C[C@@H](C)[C@H](OC(=O)Nc1ccc(SC)cc1)c1ccc(OCCO)cc1`: the composite z-score in assay [1] was -0.0446; in [5], 0.721; in [7] it was -0.136; in [8] it was 0.362; in assay [9] it was 0.405; in [10], -0.105. Moreover, the composite z-score in assay [11] is -0.435; in [12], -0.0748; in assay [13], 0.626; in assay [15], -0.553; in [16], -1.14; in [17], -0.541. Further, the composite z-score was -0.138 in assay [18], -0.773 in [19] and -0.0131 in assay [20]. For the same compound, the z-score is 0.103 (inactive) in [2]; -1.02 (inactive) in assay [3]; -0.32 (inactive) in assay [4]; 1.18 (inactive) in assay [6]; -1.91 (inactive) in [14].

With `CCOC(=O)C[C@H]1[C@H](OC(=O)c2ccc(-c3ccccc3)cc2)[C@@H](NC(=O)c2ccc3ccccc3c2)c2cc(OCCCO)ccc2N1C(=O)c1ccc2ccccc2n1`, the composite z-score in assay [1] is 1.15; in [5], 1.47; in [7], -0.0358; in assay [8], 0.372; in [9], 0.895; in assay [10], 0.0167. Further, the composite z-score in assay [11] is 0.33; in assay [12], -0.0069; in assay [13], 0.221; in assay [15], 0.577; in [16], 0.439; in [17], 0.098. The values for the composite z-score in assay [18], in assay [19] and in [20] were 0.458, 0.426 and 0.31, respectively. In addition, the z-score in assay [2] was -0.72 (inactive); in assay [3], -0.918 (inactive); in assay [4], 0.592 (inactive); in [6], -0.56 (inactive); in assay [14], -0.634 (inactive).

For `CC(C)CNC(=O)[C@@]1(c2ccc([N+](=O)[O-])cc2)CC(=O)N(C2CCCCC2)[C@@H]1c1ccc(CO)cc1I`, the composite z-score is 0.935 in [1]; 1.98 in [5]; -0.0512 in assay [7]; 0.193 in assay [8]; 0.636 in [9]; -0.096 in assay [10]. Besides, the composite z-score is 1.67 in assay [11]; 0.349 in [12]; 0.641 in assay [13]; 0.489 in [15]; -0.198 in assay [16]; -0.519 in assay [17]. Also, the composite z-score is -0.16 in assay [18], -0.477 in assay [19] and 0.138 in [20]. In addition, the z-score in assay [2] is -0.579 (inactive); in assay [3], 0.279 (inactive); in assay [4] it was -0.143 (inactive); in [6], -0.602 (inactive); in assay [14] it was -0.721 (inactive).

On to `CCCc1cccc(=O)o1`, for which the composite z-score was 0.804 in [1]; 1.17 in assay [5]; -0.0475 in [7]; 0.614 in [8]; 0.363 in assay [9]; 0.0276 in [10]. The composite z-score in assay [11] is 0.521; in assay [12] it was -0.161; in assay [13] it was -0.401; in [15] it was 0.215; in assay [16] it was 1.04; in [17], -0.21. Further, the results for the composite z-score in [18], in assay [19] and in assay [20] were 0.182, 0.646 and 1.06, respectively. For the same compound, the z-score was -0.91 (inactive) in [2]; 0.641 (inactive) in assay [3]; -0.467 (inactive) in assay [4]; -0.454 (inactive) in assay [6]; -0.396 (inactive) in assay [14].

`C=CCOC(=O)[C@@H]1[C@H]2C(=O)O[C@H](c3ccccc3)[C@H](c3ccccc3)N2[C@H](c2ccc(OCCOC(=O)[C@H]3C[C@H]4C(=O)N[C@@H](CCCCN(C)C)C(=O)N4[C@H]3c3cccc(OCCO)c3)cc2)[C@@]12C(=O)Nc1ccc(I)cc12`: the composite z-score is 1.56 in assay [1]; 2.81 in [5]; -0.0216 in assay [7]; 1.03 in assay [8]; 1.08 in assay [9]; -0.105 in assay [10]. Besides, the composite z-score is 1.41 in [11]; 0.097 in [12]; -0.0926 in assay [13]; 1.02 in [15]; 1.32 in assay [16]; 0.605 in [17]. Further, the composite z-score in [18] is 1.32; in assay [19], 0.626; in [20] it was 0.208. Besides, the z-score in assay [2] was 0.95 (inactive); in [3], 0.688 (inactive); in assay [4] it was 3.87 (inactive); in [6], 0.0565 (inactive); in [14], 0.348 (inactive).

Take `COc1ccc(NN2C(C(O)c3ccccn3)C=CC3C(=O)N(C4CCCCC4)C(=O)C32)cc1` (stereo not given): the composite z-score in assay [1] stood at 1.56; in assay [5], 3.26; in [7], 0.282; in assay [8], 0.05; in assay [9], 1.05; in [10], 0.134. Also, the composite z-score in assay [11] is 1.31; in assay [12], 0.2; in assay [13], 0.862; in [15], 0.962; in assay [16], 1.25; in [17], 0.224. For the same compound, the composite z-score is 1.16 in assay [18], -0.39 in assay [19] and 0.627 in assay [20]. The z-score was -0.199 (inactive) in assay [2]; -0.121 (inactive) in assay [3]; 0.151 (inactive) in assay [4]; 0.265 (inactive) in [6]; -1.44 (inactive) in assay [14].

In the case of `O=C1O[C@@H](c2ccccc2)[C@@H](c2ccccc2)N2[C@@H](c3ccc(O)cc3)[C@]3(C(=O)Nc4ccccc43)[C@@H](C(=O)Nc3nc4ccccc4s3)[C@H]12`, the composite z-score was 1.51 in assay [1]; 2.77 in [5]; -0.15 in assay [7]; 0.797 in assay [8]; 0.881 in [9]; -0.132 in assay [10]. Also, the composite z-score is 1.38 in [11]; -0.111 in [12]; 0.02 in assay [13]; 0.488 in [15]; 0.878 in [16]; -0.104 in assay [17]. The results for the composite z-score in assay [18], in assay [19] and in [20] were 0.415, 0.065 and 0.3, respectively. Also, the z-score in [2] is 0.813 (inactive); in assay [3], 0.849 (inactive); in assay [4] it was 1.4 (inactive); in assay [6] it was -0.0768 (inactive); in assay [14], 0.641 (inactive).

Take `COCCOC(=O)N1C(=O)[C@@]2(c3cc(C#CCNC(N)=O)ccc31)[C@H](C(=O)N1CCCCCCC1)[C@H]1C(=O)O[C@H](c3ccccc3)[C@H](c3ccccc3)N1[C@@H]2c1ccc(O)cc1`: the composite z-score was 1.41 in assay [1]; 1.66 in assay [5]; 0.111 in assay [7]; 1.46 in assay [8]; 1.08 in assay [9]; -0.0381 in assay [10]. Moreover, the composite z-score in [11] is 1.25; in assay [12], -0.124; in assay [13], 0.526; in [15] it was 0.527; in assay [16], 1; in [17], 0.734. Also, the composite z-score in assay [18] came out at 1.28; in assay [19] it was 0.751; in assay [20], 1.27. Moreover, the z-score in assay [2] is 0.355 (inactive); in [3] it was -0.216 (inactive); in [4] it was 0.903 (inactive); in assay [6], 0.0623 (inactive); in assay [14], 0.392 (inactive).

In the case of `C=C1C2CC3C(=C4C(CO[C@@H]4[C@H]4CCCN4S(=O)(=O)c4ccccc4[N+](=O)[O-])C4C(=O)N(C)C(=O)C34)CC2C(=O)N1C` (stereo not given in full), the composite z-score in assay [1] was 0.627; in assay [5], 0.303; in assay [7] it was -0.139; in [8], 0.082; in [9], 0.22; in [10], 0.106. In addition, the composite z-score in assay [11] was 0.201; in assay [12], -0.2; in assay [13], -0.427; in [15] it was 0.475; in assay [16], 0.0168; in [17] it was -0.0553. Further, the results for the composite z-score in assay [18], in assay [19] and in [20] were 0.157, 0.298 and 0.689, respectively. The z-score was -0.0815 (inactive) in assay [2]; -4.92 (inactive) in assay [3]; -0.824 (inactive) in assay [4]; -0.509 (inactive) in [6]; 0.194 (inactive) in assay [14].
